{"source": "PubChem BioAssay (NCI)", "note": "Compounds without any hit were thinned out: in the full panel of roughly 83,000, 20% have a hit.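 In brief: 96-well plates, 48 h treatment, single concentration, percent growth endpoint.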 Calls of active or inactive are those of the source. Rule for the calls: active = growth percent below 10; inactive = the rest.", "data": [{"system": "IGROV1 ovarian", "assay": "NCI-60 one-dose screen, 48 h (100 = growth as untreated, 0 = no growth, -100 = all killed)", "details": "10 µM unless noted", "values": [{"smiles": "O=c1ccn(-c2ncnc3nc[nH]c23)cc1", "growth": "88% (inactive)"}, {"smiles": "CCN(CC)c1ccc(CNc2ccnc3ccccc23)cc1", "growth": "78.2% (inactive)"}, {"smiles": "COc1ccc(/C=C\\c2cc(OC)c(OC)c(OC)c2)cc1OC(=O)c1cccc(Cn2cc(CCOC(=O)c3cccc(Cn4nnc5c4C(=O)c4ccccc4C5=O)c3)nn2)c1", "growth": "16.1% (inactive)"}, {"smiles": "CCCCN(CCCC)C(=O)CC", "growth": "115% (inactive)"}, {"smiles": "O=C1Nc2ccc3c(c2/C1=C\\c1cc2c(cc1Br)OCO2)OCO3", "growth": "-7.11% (active)"}, {"smiles": "O=C1/C(=C/c2ccccc2)CN(C(=O)CCN2CCC(=NO)CC2)C/C1=C\\c1ccccc1", "growth": "-5.65% (active)"}, {"smiles": "COc1ccc2c(c1)[nH]c(=O)c1c3cc(OC)ccc3cn21", "growth": "16.8% (inactive)"}, {"smiles": "Cn1ccc(=O)c(S(N)(=O)=O)c1", "growth": "124% (inactive)"}, {"smiles": "Cc1cc(N/N=C/c2nc(-c3ccccc3)oc2C)c2cc(Br)ccc2n1", "growth": "78.6% (inactive)"}, {"smiles": "Cc1nn(-c2ccc([N+](=O)[O-])cc2)c2ncnc(NCCc3ccccc3)c12", "growth": "99.2% (inactive)"}, {"smiles": "CCN(CC)CCC(CNc1ccnc2cc(Cl)ccc12)c1ccc(Cl)cc1", "note": "(stereo not given)", "growth": "33.5% (inactive)"}, {"smiles": "OC(c1cc2cc(Br)ccc2c2cc(Br)ccc12)C1CCCCN1", "note": "(stereo not given)", "growth": "-67% (active)"}, {"smiles": "C=C1CCC2C3(C)COC(c4c(OC)cccc4OC)OC3CCC2(C)C1C/C=C1/C(=O)OCC1O", "note": "(stereo not given)", "growth": "26.9% (inactive)"}, {"smiles": "COc1ccc(-c2nc(/C=N/Nc3cc(C)nc4ccc(Cl)cc34)c(C)o2)cc1", "growth": "-78.8% (active)"}, {"smiles": "O=C1c2ccccc2-c2ccccc2C1(Cl)Cl", "growth": "-98.5% (active)"}]}]}
